# Assay results reported in the supplement of paper PMC9794691.
# Test system: PC9
# Assay: area under confluence curve of compound monotherapy; compare to DMSO control AUC of the same experiment (AUC (confluence x time, arbitrary))
# Method: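 compare to DMSO control AUC of the same experiment; Monotherapy arm of the osimertinib DTP screen: EGFR-mutant NSCLC cells were treated with the test compound alone at a fixed dose (highest dose with <50% inhibition of parental cells, or 1 uM), then switched to drug-free medium at the DTP stage. IncuCyte confluence was tracked and AUC computed in Prism. AUC scale depends on experiment duration, so each row carries the same-experiment DMSO control AUC (monotherapy activity = DMSO AUC minus monotherapy AUC). The monotherapy value is shared between screen formats.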
# [1] = 1000 nM, DMSO control AUC in same experiment: 20567
# [2] = 1000 nM, DMSO control AUC in same experiment: 22064
# [3] = 1000 nM, DMSO control AUC in same experiment: 30604
# [4] = 1000 nM, DMSO control AUC in same experiment: 28684
# [5] = 1000 nM, DMSO control AUC in same experiment: 30578
smiles,measurement,setting,value
Cc1nc(-c2nc(-c3ccc(OC(F)(F)F)cc3)no2)nn1Cc1cccc(N2CCC(S(C)(=O)=O)CC2)c1,area under confluence curve,"10 nM, DMSO control AUC in same experiment: 18385",18100
same,area under confluence curve,"10 nM, DMSO control AUC in same experiment: 19076",18900
CC(=O)Nc1cccc(-n2c(=O)n(C3CC3)c(=O)c3c(Nc4ccc(I)cc4F)n(C)c(=O)c(C)c32)c1 [Trametinib],area under confluence curve,"10 nM, DMSO control AUC in same experiment: 21341",20400
same,area under confluence curve,"10 nM, DMSO control AUC in same experiment: 49189",49600
C[C@@]1(C(=O)Nc2ccc(F)nc2)CCCN1c1nc(Nc2cc(C3CC3)n[nH]2)c2cccn2n1,area under confluence curve,"100 nM, DMSO control AUC in same experiment: 21341",20100
same,area under confluence curve,"100 nM, DMSO control AUC in same experiment: 30580",30100
same,area under confluence curve,"100 nM, DMSO control AUC in same experiment: 49143",48900
C=CCn1c(=O)c2cnc(Nc3ccc(N4CCN(C)CC4)cc3)nc2n1-c1cccc(C(C)(C)O)n1,area under confluence curve,"100 nM, DMSO control AUC in same experiment: 22064",21300
same,area under confluence curve,"100 nM, DMSO control AUC in same experiment: 30604",30700
COC(=O)c1ccc([C@H]2c3[nH]c4ccccc4c3C[C@H](C(=O)OC)N2C(=O)CCl)cc1,area under confluence curve,"100 nM, DMSO control AUC in same experiment: 27958",27800
same,area under confluence curve,"100 nM, DMSO control AUC in same experiment: 30326",27300
same,area under confluence curve,"100 nM, DMSO control AUC in same experiment: 45737",46100
CCN1CCN(Cc2ccc(Nc3ncc(F)c(-c4cc(F)c5nc(C)n(C(C)C)c5c4)n3)nc2)CC1 [Abemaciclib],area under confluence curve,"100 nM, DMSO control AUC in same experiment: 28684",28400
same,area under confluence curve,"100 nM, DMSO control AUC in same experiment: 30578",29700
same,area under confluence curve,"100 nM, DMSO control AUC in same experiment: 88996",88400
Nc1nc(Nc2ccc3c(c2)CCC(N2CCCC2)CC3)nn1-c1cc2c(nn1)-c1ccccc1CCC2 (stereo unspecified),area under confluence curve,"300 nM, DMSO control AUC in same experiment: 20197",19600
same,area under confluence curve,"300 nM, DMSO control AUC in same experiment: 30008",28200
CN(C)CCCOc1ccc(-c2ccc3ncc4c(c3c2)n(C2CCOCC2)c(=O)n4C)cn1,area under confluence curve,"300 nM, DMSO control AUC in same experiment: 22064",22000
same,area under confluence curve,"300 nM, DMSO control AUC in same experiment: 29563",30100
same,area under confluence curve,"300 nM, DMSO control AUC in same experiment: 30604",30300
NC1(C(=O)N[C@@H](CCO)c2ccc(Cl)cc2)CCN(c2nc[nH]c3nccc2-3)CC1 [Capivasertib],area under confluence curve,"300 nM, DMSO control AUC in same experiment: 30578",29000
same,area under confluence curve,"300 nM, DMSO control AUC in same experiment: 31840",30700
same,area under confluence curve,"300 nM, DMSO control AUC in same experiment: 43316",42700
Cc1cccc(-c2[nH]c(C(C)(C)C)nc2-c2ccc3nccnc3c2)n1,area under confluence curve,[1],20400
same,area under confluence curve,[2],21700
Cc1nc(N2CCC3(CC2)CO[C@@H](C)[C@H]3N)c(CO)nc1-c1cccc(Cl)c1Cl,area under confluence curve,[1],20500
same,area under confluence curve,"1000 nM, DMSO control AUC in same experiment: 21678",22100
O=C([C@@H](Cc1cccc(C(F)(F)F)c1)NS(=O)(=O)c1cc(F)c2c(c1)CCNC2)N1CCCC1,area under confluence curve,"1000 nM, DMSO control AUC in same experiment: 21594",20800
O=C(c1cc(Cc2n[nH]c(=O)c3ccccc23)ccc1F)N1CCN(C(=O)C2CC2)CC1 [Olaparib],area under confluence curve,[2],20000
same,area under confluence curve,[3],30200
C[C@@H]1COCCN1c1cc(C2([S@](C)(=N)=O)CC2)nc(-c2cc[nH]c3nccc2-3)n1,area under confluence curve,[2],21700
same,area under confluence curve,[3],30800
COc1cc2nc(C)nc(N[C@H](C)c3cc(N)cc(C(F)(F)F)c3)c2cc1O[C@H]1CCOC1,area under confluence curve,[4],28300
C[C@@H](Nc1cc(F)cc(F)c1)c1cc(C(=O)N(C)C)cc2c(=O)cc(N3CCOCC3)oc12,area under confluence curve,[4],28100
same,area under confluence curve,[5],29100
same,area under confluence curve,"1000 nM, DMSO control AUC in same experiment: 30580",28800
same,area under confluence curve,"1000 nM, DMSO control AUC in same experiment: 43316",42700
Cc1[nH]nc(C(F)(F)F)c1Cc1sc2c(c1C(=O)N1C[C@](C)(O)CO1)c(=O)n(C)c(=O)n2C(C)C,area under confluence curve,[5],30100
Cc1cc2ncnn2cc1Nc1ncc2c(n1)n(C1CCOCC1)c(=O)n2C,area under confluence curve,[3],30500
O=C(CCCCCCC(=O)Nc1ccccc1)NO [Vorinostat],area under confluence curve,"1000 nM, DMSO control AUC in same experiment: 31239",29400
same,area under confluence curve,"1000 nM, DMSO control AUC in same experiment: 48219",47800
